# Laboratory results from PubChem BioAssay (NCATS).
# “And” between values parts separate entries of the source, which are not always exact repeats. Equal values may be shown once. A number with no mark means an inactive call.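 The calls were made as follows: active = compounds whose dose series gives a full or clear partial fitted curve of increased nuclear translocation; inconclusive = weak partial curve or effect only at the top dose; inactive = no dose-dependent translocation response.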
# Molecular target: Glucocorticoid receptor (Homo sapiens) (UniProt P04150)
# Assay: GR-GFP Redistribution (AID 450)
# Details: U2OS GR-GFP nuclear translocation, laser cytometry, 2 h
# Excerpt: NIH Molecular Libraries Screening Centers Network [MLSCN]
# NIH Chemical Genomics Center [NCGC]
# The glucocorticoid receptor (GR) Redistribution assay (BioImage) enables the visualization of GR cytoplasmic to nuclear translocation by the use of a GR-GFP fusion. GR is normally cytosolic, however ligands such as dexamethasone, cause nuclear translocation where the protein binds to response elements and interacts with various co-factors to modulate transcription. Because both functional agonists and antagonists can induce nuclear translocation, this assay can detect ligands regardless of their effects on gene expression. GR-GFP expressing U20S cells were used here. Dexamethasone was the positive control for translocation and data normalization. Detection of nuclear translocation was performed in 1536-well plates using the Acumen laser scanning plate cytometer (TTP LabTech). Validation of this assay and a detailed protocol have been described.
# NCGC Assay Protocol Summary:
# GR-GFP U2OS cells were maintained in DMEM with Glutamax and high glucose, 1% v/v penicillin-streptomycin, and 0.5 mg/mL Geneticin. For cell culture, 10% […] fetal bovine serum (FBS) was used (Invitrogen #26140-079). For cell plating 10% dextran, charcoal-stripped FBS (Hyclone SH30068.03) was used. U2OS cells were trypsin treated, suspended in medium, and passed through a 40 um basket filter. The cells were seeded at 600 cells/5 uL/well into clear-bottom black sided 1536-well plates and incubated for approximately 20 hrs, 37degC, 5%, CO2 in a tissue culture incubator. Twenty-three nL of compound was delivered by pin tool and the plates were incubated as above for 2 hrs. The compounds were tested as a 7-point titration ranging from 46 uM to 0.6 nM. The cells were fixed using the Kalypsys Washer/Dispenser station. The fixing protocol involved aspiration of the cell media, addition of 6 uL/well of PBS, aspiration of PBS, addition of 5uL/well of 100% methanol, aspiration of methanol, and addition of 3 uL/well PBS with 1.5 uM propidium iodide (PI). The plates were read by the Acumen Explorer using a 1 x 8 um scan of the whole well area. PI fluorescence triggered the collection of PI and GFP signals. A nuclei population was defined by a 10 to 100 um width and depth filter that eliminated small and large fluorescent particles. Two subpopulations of nuclei were then defined by peak intensity of GFP fluorescence to obtain translocated and untranslocated objects. The number of translocated objects was used for data normalization.
# Keywords: NIH Roadmap, MLSCN, MLI, MLSMR, sOGT, qHTS, NCGC
# Potency is read from the fitted curve at half-maximal effect.
# Glucocorticoid receptor (Homo sapiens), sequence (P04150 whole entry, looked up): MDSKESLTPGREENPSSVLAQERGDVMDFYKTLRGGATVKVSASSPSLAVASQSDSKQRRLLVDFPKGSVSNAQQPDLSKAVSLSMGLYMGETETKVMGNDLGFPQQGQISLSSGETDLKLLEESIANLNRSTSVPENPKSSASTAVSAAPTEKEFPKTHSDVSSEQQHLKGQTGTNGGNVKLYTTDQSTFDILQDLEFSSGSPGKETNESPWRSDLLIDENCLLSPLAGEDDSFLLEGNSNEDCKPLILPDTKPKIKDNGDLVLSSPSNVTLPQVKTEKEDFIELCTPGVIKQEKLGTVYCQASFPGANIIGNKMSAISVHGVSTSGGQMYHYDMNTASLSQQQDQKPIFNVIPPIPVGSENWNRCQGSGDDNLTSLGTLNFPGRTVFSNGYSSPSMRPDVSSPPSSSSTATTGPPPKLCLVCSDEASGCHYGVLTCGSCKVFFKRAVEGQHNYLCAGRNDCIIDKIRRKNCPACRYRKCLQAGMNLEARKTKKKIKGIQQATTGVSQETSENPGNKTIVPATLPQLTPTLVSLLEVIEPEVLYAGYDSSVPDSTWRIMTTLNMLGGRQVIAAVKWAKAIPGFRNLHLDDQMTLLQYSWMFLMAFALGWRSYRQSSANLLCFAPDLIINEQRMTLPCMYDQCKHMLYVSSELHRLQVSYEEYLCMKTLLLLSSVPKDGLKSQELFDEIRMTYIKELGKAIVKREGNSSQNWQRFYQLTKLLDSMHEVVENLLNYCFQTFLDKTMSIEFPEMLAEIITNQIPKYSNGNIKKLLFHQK
row,SMILES,Potency
1,CNCCc1c[nH]c2ccc(O)cc12,> 46 µM
2,C#CCOC(=O)C1=CCCN(C)C1,> 46 µM
3,NCCc1c[nH]c2ccccc12,> 46 µM
4,CN[C@@H]1C[C@@H](c2ccc(Cl)c(Cl)c2)c2ccccc21,> 46 µM
5,O=C1CCCN1CC#CCN1CCCC1,> 46 µM
6,O=C(O)CC[N+](=O)[O-],> 46 µM
7,Cc1nccc2c1[nH]c1ccccc12,> 46 µM and > 20.6 µM
8,CC[C@@]1(O)C(=O)OCc2c1cc1n(c2=O)Cc2cc3ccccc3nc2-1,> 46 µM and > 20.6 µM
9,COC(=O)[C@@H](N)CCCN=C(N)N[N+](=O)[O-],> 46 µM
10,CC(C)Oc1cccnc1N(C)C1CCN(Cc2ccccc2)CC1,> 46 µM
11,Clc1cnc(Oc2ccc(Oc3ncc(Cl)cc3Cl)cc2)c(Cl)c1,> 46 µM
12,CC(=O)OCC1=C(C(=O)O)N2C(=O)[C@@H](N)[C@@H]2SC1,> 20.6 µM
13,CCCN1CCC[C@H](c2cccc(O)c2)C1,> 46 µM
14,COc1ccc(C(=O)c2c(C)n(CCN3CCOCC3)c3cc(I)ccc23)cc1,> 46 µM
15,NC(=NCCC[C@H](N)C(=O)O)N[N+](=O)[O-],> 46 µM
16,CC(=O)NCCc1c[nH]c2ccccc12,> 46 µM
17,CCOC(=O)c1cncn1[C@H](C)c1ccccc1,> 46 µM

row,SMILES,Potency
1,c1ccc(CCCN2CCN(CCOC(c3ccccc3)c3ccccc3)CC2)cc1,> 46 µM
2,O=c1cccc2n1CC1CNC[C@H]2C1,> 20.6 µM and > 46 µM
3,NCCc1c[nH]c2ccc(O)cc12,> 46 µM and > 20.6 µM
4,CNCCc1ccc(O)c(O)c1,> 46 µM
5,CCCN1CCO[C@@H]2c3cc(O)ccc3OC[C@H]21,> 46 µM
6,C[C@@H](N)Cc1cnc[nH]1,> 46 µM
7,c1ccc2sc(C3(N4CCCCC4)CCCCC3)cc2c1,> 46 µM
8,CCCCc1ccc(C(=O)O)nc1,> 46 µM and > 20.6 µM
9,CC1=NN=C(c2ccc(N)cc2)c2cc3c(cc2C1)OCO3,> 46 µM
10,Cn1cnc(CCN)c1,> 46 µM
11,Cc1c(C(=O)c2cccc3ccccc23)c2cccc3c2n1[C@H](CN1CCOCC1)CO3,> 46 µM
12,O=C(O)Cc1cnc[nH]1,> 46 µM
13,C[C@@H]1O[C@H](C[N+](C)(C)C)C[C@H]1O,> 46 µM
14,NCc1cc(=O)[nH]o1,> 46 µM
15,S=C(NC1CCCCC1)N1CCC(c2cnc[nH]2)CC1,> 46 µM
16,Cc1nc(-c2ccc(-c3ccc(C(=O)N4CCc5cc6c(cc54)C4(CCN(C)CC4)CO6)cc3)c(C)c2)no1,> 46 µM
17,CCCN(CCC)[C@@H]1CCc2ccc(O)cc2C1,> 46 µM
